Bioassay records as filed in PubChem BioAssay.
This is a sample that favours compounds with a hit; in the whole collection about 7.8% have one here.
Vaccinia mCherry – qHTS for Stage-Specific Inhibitors of Vaccinia Orthopoxvirus: mCherry Reporter Primary qHTS; Vaccinia virus mCherry reporter infection, fluorescence; Potency, µM (series often up to 36.5 µM), without a hit: at the top dose activity change, negative = inhibition, hits mostly inhibitors; 310,000 tested, 0.63% active; AID 720579, 2013; calls by dose curve; tested in A549 cells; further: potency means the concentration at half of the fitted maximal effect; nearly all actives have a fitted effect of over 35% in size
LASV entry inh – qHTS for Inhibitors of binding or entry into cells for Lassa Virus. Lassa virus pseudotype entry inhibition, cell reporter. Potency, µM (series often up to 37.9 µM), inactives show at the highest dose activity change, negative = inhibition, most hits filed as inhibitors. 300,000 tested, 1.2% active; calls by dose curve; tested in HEK293 cells; further: potency means the concentration at half of the fitted maximal effect; nearly all actives have a fitted effect of over 50% in size
HCV inh – qHTS Assay for Inhibitors of Hepatitis C Virus (HCV) | Potency, µM (doses to about 41.8 µM), for the others: top-dose activity change, negative = inhibition, most hits filed as inhibitors | 340,000 tested, 3.4% active | AID 651820, 2012 | Huh7.5.1 HCVcc-Cre infection, luciferase reporter, 44 h; active means well fitted inhibition curve with a large enough effect; inconclusive means small, poorly fitted or top-dose-only effect, or another doubt; inactive means no such curve, though single readings can be large or run the other way; further: potency means the concentration at half of the fitted maximal effect
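Luciferase read-out (15 sec integration) after a 15 min room-temperature substrate step quantifies HCVcc-Cre infection. Cells, 1,000 per well, had compound added 4 h post-plating, then virus at ~0.5 moi, and were cultured 44 h.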
VACV Venus inh – qHTS for Stage-Specific Inhibitors of Vaccinia Orthopoxvirus: Venus Reporter Primary qHTS | Vaccinia virus Venus reporter expression, fluorescence | Potency, µM (highest dose often 36.5 µM), without a hit: at the highest dose activity change, negative = inhibition, hits mostly inhibitors | 330,000 tested, 0.46% active | AID 720580, 2013; calls by dose curve; tested in A549 cells; further: potency means the concentration at half of the fitted maximal effect; nearly all actives have a fitted effect of over 30% in size
HCMV antiviral – qHTS Assay for inhibitors of the human cytomegalovirus (HCMV); HFF cells, HCMV-luciferase reporter, 72 h; active compounds read low; activity change, negative = inhibition, % at 57.5 µM; 410,000 tested, 4.5% active; in the data active means activity change below about -60%; inconclusive means no clear call, values can overlap the other calls; inactive means above about -39%
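After 16 h attachment at 37C, HFF cells received test compound and HCMV-luciferase (1 PFU/cell); reporter luminescence read 72 h later, data normalized against buffer-only and known inhibitor Salinomycin.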
Marburg entry inh – qHTS for inhibitors of binding or entry into cells for Marburg Virus | Marburg virus pseudotyped entry inhibition, cell reporter | AID 540276, 2011 | 300,000 tested, 1.8% active | Potency, µM (highest dose often 37.8 µM), for inactives: top-dose activity change, negative = inhibition, usual class: inhibitors; calls by dose curve; tested in HEK293 cells; further: potency means the concentration at half of the fitted maximal effect
Starred values were filed as active, the others as inactive; [ ] = dose if it differs, or a comment. On the % scale 0 is the no-effect control and ±100 the full control effect.

CCOc1cc2c(cc1/C=C1/NC(=O)N(CC(=O)OC)C1=O)OCO2 was read as Vaccinia mCherry -12.8%, LASV entry inh -5.1%, HCV inh 10µM*, VACV Venus inh -18.9%, HCMV antiviral 22.7 and Marburg entry inh -10.7%[46.1 µM].
For Cc1oc(-c2ccccc2NC(=O)C2CCCO2)nc1CNC(=O)c1[nH]c2c(C)ccc(C)c2c1C (stereo not given) the results were Vaccinia mCherry -9.2% and VACV Venus inh -14.4%.
For COc1cccc(NC(=O)N2CCN(c3nc(-c4cccc(OC)c4)cs3)CC2)c1 the results were HCV inh 11.2µM* and HCMV antiviral -71.1*.
`COc1cccc2c1OCC(C(=O)O)C2` (stereo not given) gave Vaccinia mCherry -4.7%, LASV entry inh -4.1%, HCV inh -3.5%, VACV Venus inh -3.0%, HCMV antiviral -1.8 and Marburg entry inh inconclusive.
`CCCCCOC(=O)c1[nH]c2c(c1C)C(=O)CC(c1ccco1)C2` (stereo not given) gave Vaccinia mCherry inconclusive, LASV entry inh inconclusive, HCV inh inconclusive, VACV Venus inh inconclusive and Marburg entry inh 0.461µM*.
Screening Nc1nc(SCc2ccccc2[N+](=O)[O-])c2ncn(Cc3ccccc3)c2n1 returned Vaccinia mCherry inconclusive, LASV entry inh -12.7%[46.1 µM], HCV inh 11.2µM*, VACV Venus inh -24.2%, HCMV antiviral 2.6 and Marburg entry inh inconclusive.
Screening O=C(NCC1(N2CCOCC2)CCCC1)c1cnn(-c2ncc3c(n2)-c2ccccc2CC3)c1C1CC1 returned Vaccinia mCherry -19.5% and VACV Venus inh -14.6%.
`CCOc1cc(/C=N/NC(N)=O)cc(Br)c1OCC(=O)Nc1ccccc1C` gave Vaccinia mCherry -21.6%, LASV entry inh -4.4%, HCV inh inconclusive, VACV Venus inh -10.0%, HCMV antiviral -21.5 and Marburg entry inh 11.2µM*.
CCOC(=O)/C(=C\Nc1cccc(OCc2ccccc2)c1)NC(=O)c1ccccc1 was read as HCMV antiviral -60.3*.
`Cc1ccc(-c2nc3c(Br)cc(C)cn3c2Cc2cccc(Cl)c2)cc1` gave HCMV antiviral 92.6.
Screening COCCNc1nc(-c2cccc(OC)c2)nc2ccccc12 returned Vaccinia mCherry -25.4% and VACV Venus inh -20.8%.
For COCCNC(C(=O)Nc1ccc([N+](=O)[O-])cc1Br)c1ccccc1 (stereo not given) the results were Vaccinia mCherry -5.5%, LASV entry inh -4.6%, HCV inh -16.3%, VACV Venus inh -23.6%, HCMV antiviral -82.5* and Marburg entry inh -9.1%.
For COc1cccc(-c2csc(N3CCN(C(=S)Nc4ccc(Cl)cc4)CC3)n2)c1 the results were Vaccinia mCherry inconclusive, LASV entry inh -25.8%, HCV inh 12.6µM*, VACV Venus inh -27.0%, HCMV antiviral 33.0 and Marburg entry inh inconclusive.
Screening Cc1oc2cc3oc(=O)c(CCC(=O)NCCCn4ccnc4)c(C)c3cc2c1C returned Vaccinia mCherry inconclusive, HCV inh inconclusive, VACV Venus inh -25.8% and HCMV antiviral -17.3.
Screening CCOc1ccc(-c2cc(CCCC(=O)NCCc3cc(OC)c(OC)c(OC)c3)no2)cc1 returned Vaccinia mCherry -11.6%, LASV entry inh inconclusive, VACV Venus inh -11.1%, HCMV antiviral inconclusive and Marburg entry inh inconclusive.
For CCOC(=O)c1ccc(Oc2c(C)oc3cc(OS(C)(=O)=O)ccc3c2=O)cc1 the results were Vaccinia mCherry -19.5%, LASV entry inh 4.9%, HCV inh inconclusive, VACV Venus inh -12.6%, HCMV antiviral -76.6* and Marburg entry inh inconclusive.
For COc1cccc(C(C(=O)NC(C)(C)C)N(CCC(C)C)C(=O)CCC(=O)Nc2cc(C)on2)c1OC (stereo not given) the results were Vaccinia mCherry -3.5%, LASV entry inh -17.1%[46.1 µM], HCV inh -5.2%, VACV Venus inh -20.0%, HCMV antiviral -15.8 and Marburg entry inh 8.91µM*.
`O=C(COc1ccc(Br)cc1Cl)NC(=O)NC1CCCC1` gave HCV inh -25.9% and HCMV antiviral 26.3.
For CCCCCOc1ccc(/C=C/c2c([N+](=O)[O-])c(=O)n(C)c(=O)n2C)cc1 the results were Vaccinia mCherry -6.4%, LASV entry inh 6.5%[46.1 µM], HCV inh -15.6%, VACV Venus inh -5.8%, HCMV antiviral -93.6* and Marburg entry inh inconclusive.
CCOC(=O)c1c(-c2ccc([N+](=O)[O-])cc2)[nH]c2ccc(C)cc12 was read as HCMV antiviral -22.0.
Screening O=C(CNc1cccc(F)c1)Nc1cccc(S(=O)(=O)N2CCCCC2)c1 returned Vaccinia mCherry -0.3%, LASV entry inh -9.4%, HCV inh inconclusive, VACV Venus inh -7.3%, HCMV antiviral 3.6 and Marburg entry inh 0.8%[46.1 µM].
`CCOC(=O)C1=C[C@@H](C(C)(C)C)N(S(=O)(=O)c2ccc(C)cc2)[C@H]1c1cccc(Cl)c1` gave Vaccinia mCherry 12.7%, VACV Venus inh -0.1% and HCMV antiviral -87.9*.
CCOC(=O)[C@]12Cc3c(cc(OC)c(OC)c3OC)[C@H]1N(C)C(=O)c1ccccc12 was read as Vaccinia mCherry 8.4%, VACV Venus inh 3.4% and HCMV antiviral -38.7.
Screening CCOc1ccc2[nH]c(=O)c(CN(Cc3cccs3)C(CC)c3nnnn3C(C)(C)CC)cc2c1 (stereo not given) returned Vaccinia mCherry inconclusive, LASV entry inh inconclusive, HCV inh 10µM*, VACV Venus inh inconclusive, HCMV antiviral inconclusive and Marburg entry inh inconclusive.
O=C(NCCc1ccccn1)C1CC12CCN(C(=O)c1ccc(F)cc1Cl)CC2 (stereo not given) was read as Vaccinia mCherry -12.1% and VACV Venus inh 1.6%.
Cc1ccc2cccc(NC(=O)c3cccc4c(Br)cccc34)c2n1 was read as Vaccinia mCherry -10.0%, LASV entry inh 3.5%[46.1 µM], VACV Venus inh 5.3%, HCMV antiviral -4.9 and Marburg entry inh inconclusive.
`CN1CCN(C(=O)c2cc(Cl)cc(Cl)c2NC(=O)c2ccco2)CC1` gave LASV entry inh -5.8%, HCV inh 5.5%, HCMV antiviral -32.5 and Marburg entry inh -1.1%.
`Cc1cc(C(=O)COC(=O)c2cc(O)c3ccccc3c2O)c(C)n1CC1CCCO1` (stereo not given) gave Vaccinia mCherry inactive, LASV entry inh 6.8%, HCV inh inconclusive, VACV Venus inh 0.2% and Marburg entry inh inconclusive.
Screening Cc1ccccc1-c1cc(C(=O)NCc2cccc(C(F)(F)F)c2)n(CC2CC(c3cccnc3)=NO2)n1 (stereo not given) returned Vaccinia mCherry -0.5%, HCV inh 8.91µM*, VACV Venus inh -14.0% and HCMV antiviral -13.0.
For COc1ccc(Cn2ccc3nc(C)c(C(=O)NCc4ccc(C)cc4)cc3c2=O)cc1 the results were Vaccinia mCherry -14.1%, LASV entry inh -9.4%[46.1 µM], VACV Venus inh -10.3% and HCMV antiviral -2.9.
